Results on 40 molecules are retold here after PubChem BioAssay (NCATS).

Unmarked numbers belong to inactive results. The source made the active and inactive calls. Calls follow the shape of the dose curve; as a rule, active = well fitted inhibition curve with a large enough effect; inconclusive = small, poorly fitted or top-dose-only effect; inactive = flat fitted curve, though single readings scatter. *1 amine or outer side, *2 acyl side, *3 side chain or, on linkers, in order; H or OH if unused. Where a SMILES comes first, the peptide text is derived from it. [ ]: non-standard residue; d: D form. The star is where a group is joined. ξ: configuration not given here. X9 = CCC(C)(N*)C(=O)C1CC[C@@H](C(=O)N[C@@H](Cc2ccccc2)C(=O)NCC(=O)O)N1; ξTyr(βOH) = NC(C(=O)O)C(O)c1ccc(O)cc1; X8 = O=C([C@@H]1CC(O)CN1[*:1])[*:2]; aIle = CC[C@@H](C)[C@H](N)C(=O)O; Thr(3ξ) = CC(O)[C@H](N)C(=O)O; ξIva = CCC(C)(N)C(=O)O; Aib = CC(C)(N)C(=O)O
Potency is read from the fitted curve at half-maximal effect.

The subject of the assay is Nanoluciferase (engineered Oplophorus gracilirostris luciferase). Put plainly: Primary Nanoluciferase (NLuc) qHTS assay for identification of artifact compounds. (AID 1845222). The note with it: NLuc-conditioned medium, Nano-Glo luminescence, 5 min; series mostly up to 54.1 µM; activity, negative = inhibition: at the top concentration. From the text:
PI: Alexander Tropsha Ph.D.
UNC Eshelman School of Pharmacy
University of North Carolina, Chapel Hill, North Carolina
Hits from high-throughput screening (HTS) of chemical libraries are often false positives due to their interference with the assay detection technology. In response to this problem, we generated the largest publicly available library of chemical liabilities and developed a free webtool to predict HTS artifacts, both of which are described herein. More specifically, we generated, curated, and integrated HTS datasets for thiol reactivity, redox activity, and luciferase (firefly and nano) activity. Using these curated datasets, we developed and validated several Quantitative Structure-Interference Relationship (QSIR) models to predict nuisance behavior. […] These models were employed for virtual profiling of the National Center for Advancing Translational Science's (NCATS) in-house library, and 256 compounds for each assay were selected for the experimental validation of nuisance behavior. The BA for these external predictions ranged from 58 to 78% for compounds within the applicability domains of the models. […] The models developed in this study, along with aggregation models previously developed by our group (SCAM Detective) were implemented in "Liability Predictor," an online tool which may be used as part of chemical library design or for triaging HTS hits. Both the models and the curated datasets are publicly available at https://liability.mml.unc.edu/.
SEQUENCE No. (e.g., 1, 2, 3, etc.); […] (e.g., Cells, Incubation, Reagent, etc.); VALUE; DESCRIPTION.
1; Reagent; 2 uL; Nanoluciferase media.
2; Compounds and control; 16 nL; Kalypsis pin tool (Wako USA) equipped with a 1536-well pin head.
4; Reagent; 2 uL; Luciferase enzyme.
6; Detection; Luminescence, ViewLux microplate reader.
NOTES (numbers refer to Sequence numbers above)
1. Medium was collected from the culture flasks of NLuc-expressing S16 cells (80% confluent) prior to cell plating, filtered through a 0.22um filter, and frozen at -20C prior to use. Media was diluted (1:55) and 2 uL was dispensed into all wells of a 1536-well assay plate (solid-bottom white plate; Greiner Bio One, Monroe, NC).
2. A Wako Pin-tool (Wako Automation, Richmond, VA) was used to transfer 16 nL of compounds (consisting of 7-plates in qHTS format, final concentration range 18.3 nM to 114 uM) or control Cilnidipine (final concentration range 623 nM to 80 uM).
3. 15 min. incubation at room temperature protected from light.
4. 2 uL of NLuc substrate (1:100 in Nano-Glo luciferase buffer; Nano-Glo luminescence assay, Promega, Madison, WI) was dispensed for a final assay volume of 4 uL.
5. Plates were centrifuged (121xg, 15 seconds) and incubated for 5 minutes.
6. Samples were read for luminescence on a ViewLux CCD imager (PerkinElmer). Data were normalized to no-enzyme (0% activity) and no-inhibitor (DMSO; 100%) controls and the resulting percent inhibition data were fitted to a 4-parameter Hill equation using NCATS in-house software.
Turning to `C=C1C[C@]23C[C@@]1(O)CC[C@H]2[C@@]12C=C[C@H](O)[C@@](C)(C(=O)O1)[C@H]2[C@@H]3C(=O)O`, the “activity, negative = inhibition” value is 0.49%.

Regarding `CNC(=O)c1ccc2c(c1)CCO[C@H]2CCN1CCN(c2ccc(C(N)=O)cc2)CC1`, the “activity, negative = inhibition” value is 1.54%.

Consider `NC(Cc1c[nH]c2ccc(O)cc12)C(=O)O` (stereo not given), for which the “activity, negative = inhibition” value is -7.04%.

As for `O=C(O)C(Cc1ccccc1)NC(=O)C1CCCN1` (stereo not drawn) (H-Pro-Phe-OH; configuration not given here), the “activity, negative = inhibition” value was 1.53%.

For `CN1CCc2cc(Cl)c(O)cc2[C@@H](c2cccc3c2OCC3)C1`, the “activity, negative = inhibition” value is 1.8%.

`Cc1cc(C(=O)N2Cc3cnn(C)c3Nc3ccccc32)ccc1CNC(=O)N1CCN(Cc2cc(O)cc(O)c2)CC1`: the “activity, negative = inhibition” value is 2.68%.

Turning to `Fc1ccccc1-c1nc2ccn(Cc3ccc(-c4ccc(C(F)(F)F)cc4C(F)(F)F)nn3)cc-2n1`, the “activity, negative = inhibition” value is 2.33%.

For the molecule `C[C@@H]1O[C@@H](O[C@H]2[C@H](OC(=O)[C@]34CCC(C)(C)C[C@H]3C3=CCC5[C@@]6(C)C[C@@H](O)[C@@H](O)[C@@](C)(CO)C6[C@H](O)C[C@@]5(C)[C@]3(C)CC4)OC[C@H](O)[C@@H]2O)[C@H](O)[C@H](O)[C@H]1O[C@@H]1OC[C@@H](O)[C@H](O[C@H]2O[C@H](C)[C@@H](O)[C@H](O)[C@@H]2O)[C@H]1O` (stereo not given in full), the activity, negative = inhibition was 4.47% [at 11.6 µM].

For `CCOC(=O)CSc1nc2c(sc3ccccc32)c(=O)n1CCCN1CCCC1`, the “activity, negative = inhibition” value is 0.0448%.

As to `CC1=C(CO)CC(C(C)C2CCC3C4CC=C5CC(OC6OC(COC7OC(CO)C(O)C(O)C7O)C(O)C(O)C6O)CC(O)C5(C)C4CCC23C)OC1=O` (stereo not given), the “activity, negative = inhibition” value is 1.51% [at 25.7 µM].

Consider `CC1(C)OC(=O)CC(O)C2(C)C1CC(=O)C1(C)C2C(O)CC2(C)C(c3ccoc3)OC(=O)C3OC321` (stereo not given), for which the “activity, negative = inhibition” value was 0.461% [at 25.7 µM].

Regarding `C=C1C(O)CC2C(C(=O)O)=COC(O[C@@H]3O[C@H](COC(=O)c4ccc(O)cc4)[C@@H](O)[C@H](O)[C@H]3O)C12` (stereo not given in full), the “activity, negative = inhibition” value is -2.06% [at 25.7 µM].

`CC(CNS(=O)(=O)C(C)C)c1ccc(-c2ccc(C#N)cc2)cc1` (stereo not given): the “activity, negative = inhibition” value is 0.702%.

Regarding `O=C(Cc1ccc(Cl)cc1)Nc1cnccc1C(=O)O`, the Potency is 9.53 µM (active).

For `CC(C)C1NC(=O)CNC(=O)C2CCCN2C(=O)C(Cc2c[nH]c3ccccc23)NC(=O)CNC(=O)C(C(O)c2ccc(O)cc2)NC(=O)CNC1=O` (stereo not given) (cyclo(G[ξTyr(βOH)]GWPGV); configuration not given here), the “activity, negative = inhibition” value was 0.182% [at 25.7 µM].

Consider `Cc1cccc(-c2nn3c(c2-c2ccnc4ccc(C(N)=O)cc24)CCC3)n1`, for which the “activity, negative = inhibition” value was 1.59%.

With `COC(=O)C1=CO[C@@H](O[C@@H]2O[C@H](CO)[C@@H](O)[C@H](O)[C@H]2O)[C@@H]2[C@@H](C)[C@@H](O)C(O)[C@H]12` (stereo not given in full), the “activity, negative = inhibition” value was 4.89% [at 25.7 µM].

Turning to `CC1=CC(=O)CC(C)(C)C1CCC(C)O[C@@H]1O[C@H](CO)[C@@H](O)[C@H](O)[C@H]1O` (stereo not given in full), the “activity, negative = inhibition” value was -0.929%.

Consider `CC(=O)Nc1cccc2c1c(Sc1ccc(Cl)cc1)c(C)n2CC(=O)O`, for which the Potency is 10.7 µM (active).

`O=C(O)CC1CCC(c2ccc(NC(=O)c3nnc(Nc4ccc(F)c(F)c4)o3)cc2)CC1` (stereo not given): the “activity, negative = inhibition” value was -12.6%.

With `C=C1CCC(OC(C)=O)C2(C)CC3OC(=O)C(C)=C3CC12` (stereo not given), the “activity, negative = inhibition” value was 2.59%.

As for `C=C1CC[C@@]2(OC1)O[C@H]1CC3[C@@H]4CC=C5C[C@@H](O)C[C@@H](O[C@@H]6OC[C@H](O)[C@H](O)[C@H]6O[C@@H]6O[C@@H](C)[C@H](O)[C@@H](O)[C@H]6O)[C@]5(C)C4CC[C@]3(C)[C@H]1[C@@H]2C` (stereo not given in full), the “activity, negative = inhibition” value was -0.867% [at 25.7 µM].

For `CC(=O)O[C@@H]1[C@@H](O)[C@H](C)O[C@@H](O[C@H]2[C@@H]3C=CO[C@@H](O[C@@H]4O[C@H](CO)[C@@H](O)[C@H](O)[C@H]4OC(C)=O)[C@@H]3[C@@]3(CO)O[C@@H]23)[C@@H]1OC(=O)/C=C/c1ccc(O)cc1`, the “activity, negative = inhibition” value was 3.42% [at 25.7 µM].

As for `O=C(O)CCc1c(C(=O)O)[nH]c2cc(Cl)cc(Cl)c12`, the “activity, negative = inhibition” value was -12.7% [at 25.7 µM].

For `CC(=O)O[C@@H]1C[C@@H](C)[C@](O)(CCC2=CC(=O)OC2)[C@@]2(C)CCCC(C)(C)C12` (stereo not given in full), the “activity, negative = inhibition” value is 1.69%.

With `C[C@@H]1O[C@@H](O[C@H]2[C@@H]3C=CO[C@@H](O[C@@H]4O[C@H](CO)[C@@H](O)[C@H](O)[C@H]4O)[C@@H]3[C@@]3(CO)O[C@@H]23)[C@H](O)[C@H](OC(=O)/C=C/c2ccc(O)cc2)[C@H]1OC(=O)/C=C/c1ccc(O)cc1`, the “activity, negative = inhibition” value was 1.14% [at 25.7 µM].

As for `CC1(C)C=Cc2c(ccc3c2N=C2C(C)(C)[C@@H]4C[C@]56CCCN5C(=O)[C@@]4(C[C@]23O)NC6=O)O1`, the “activity, negative = inhibition” value is 2.37% [at 25.7 µM].

For `C[C@H](/C=C/[C@@]1(O)[C@H](C)CC(=O)CC1(C)C)O[C@@H]1O[C@H](CO[C@@H]2OC[C@@H](O)[C@H](O)[C@H]2O)[C@@H](O)[C@H](O)[C@H]1O`, the “activity, negative = inhibition” value was 1.54% [at 25.7 µM].

On to `C/C=C/C=C/[C@@H]1O[C@](O)([C@H](CC)C(=O)NC/C=C/C=C(\C)[C@@H](OC)[C@@H](C)[C@@H]2O[C@H](/C=C/C=C/C=C(\C)C(=O)c3c(O)ccn(C)c3=O)[C@H](O)[C@@H]2O)[C@H](O)[C@H](O)C1(C)C`, for which the activity, negative = inhibition was -0.199% [at 11.6 µM].

In the case of `CC[C@@H](C)[C@H](NC(=O)C(C)(C)NC(=O)[C@H](CCC(N)=O)NC(=O)C(C)(CC)NC(=O)[C@H](Cc1c[nH]c2ccccc12)NC(C)=O)C(=O)N[C@H](C(=O)NC(C)(C)C(=O)N[C@@H](CC(C)C)C(=O)NC(C)(C)C(=O)N1CCC[C@H]1C(=O)N[C@@H](CCC(N)=O)C(=O)NC(C)(C)C(=O)N1CC(O)C[C@H]1C(=O)NC(C)(CC)C(=O)C1CC[C@@H](C(=O)N[C@@H](Cc2ccccc2)C(=O)NCC(=O)O)N1)C(C)O` (stereo not given in full) (Ac-W[ξIva]Q[Aib][aIle][Thr(3ξ)][Aib]L[Aib]PQ[Aib][X8]-X9), the activity, negative = inhibition is -3.07% [at 6.45 µM].

Take `CC(C)=CCC/C(C)=C/CO[C@@H]1O[C@H](CO[C@@H]2O[C@@H](CO)[C@H](O)[C@H]2O)[C@@H](O)[C@H](O)[C@H]1O`: the “activity, negative = inhibition” value was 4.43% [at 25.7 µM].

In the case of `CC(=O)OC12CC(C)C(OC(=O)c3ccccc3)C1/C=C(/C)C(OC(=O)c1ccccc1)CC(=O)C(C)(C)/C=C/C(C)C2=O` (stereo not given), the “activity, negative = inhibition” value is 3.78% [at 25.7 µM].

For the molecule `COc1cc(/C=C/C(=O)O[C@@H]2O[C@H](CO)[C@@H](O)[C@H](O)[C@H]2O)ccc1O`, the “activity, negative = inhibition” value is -1.6%.

As for `CC1CCC2C(C)(C)[C@H](O)CC[C@]2(C)C12Cc1c(O)cc3c(c1O2)CN(C(CCC(=O)O)C(=O)O)C3=O` (stereo not given in full), the “activity, negative = inhibition” value was 0.609% [at 25.7 µM].

With `NC1=NC2(c3cc(NC(=O)c4ccc(F)cn4)ccc3F)COCC2CS1` (stereo not given), the “activity, negative = inhibition” value was -7.76%.

`C=C1CC[C@H]2[C@@](C)(CCC(OC3OC(CO)C(O)C(O)C3O)[C@@]2(C)CO)C1C(=O)CC1=CCOC1=O` (stereo not given in full): the “activity, negative = inhibition” value was -1.83% [at 25.7 µM].

Consider `CCOc1ccc(-c2cc(NC(=O)c3c(F)cccc3F)c(C(=O)O)s2)cc1`, for which the Potency was 12 µM (active).

`C[C@H]1[C@H](C)CC[C@]2(C(=O)O)CC[C@]3(C)C(=CCC4[C@@]5(C)C[C@@H](O)[C@H](O)C(C)(C)C5CC[C@]43C)[C@H]12` (stereo not given in full): the “activity, negative = inhibition” value is -2.06% [at 25.7 µM].

With `CC1(C)CCC2(C(=O)O)CCC3(C)C(=CCC4C5(C)CCC(O)C(C)(CO)C5C(O)CC43C)C2C1` (stereo not given), the “activity, negative = inhibition” value is 2.05% [at 25.7 µM].

As to `COC(=O)C1=CO[C@@H](O[C@@H]2O[C@H](CO)[C@@H](O)[C@H](O)[C@H]2O)[C@@H]2[C@@H](C)[C@@H](OC(=O)/C=C/c3ccccc3)[C@@H](O)[C@H]12`, the “activity, negative = inhibition” value was 3.06% [at 25.7 µM].
